# Source: PubChem BioAssay (NCATS)
# Inconclusive results are not listed. Entries that show only a call come without a potency. Active and inactive are the calls of the source. Calls come from the whole dose curve; as a rule, active = well fitted inhibition curve with a large enough effect; inconclusive = small, poorly fitted or top-dose-only effect; inactive = flat fitted curve, though single readings scatter.
# Legend:
# Assay in all cases: qHTS profiling for inhibitors of Plasmodium falciparum proliferation (AID 504749); note: nearly all actives have a fitted effect of over 60% in size
# Conditions in all cases: P. falciparum in erythrocytes, SYBR Green DNA, 72 h; series mostly up to 28.7 µM
# CP315 = test system: CP315
# Procedure, shortened: (§1)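 Readout was DNA-dye fluorescence from lysed cultures, ex 485/em 535 nm. Parasitized red cells had grown 72 h with compound; data scaled between 0.29 uM artemisinin and DMSO wells and corrected using vehicle-only plates.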
# CP325 = test system: CP325
# Procedure, shortened: as §1
# CP329 = test system: CP329
# Procedure, shortened: as §1
# CP335 = test system: CP335
# Procedure, shortened: as §1
# DFO2036 = test system: DFO2036
# Procedure, shortened: as §1
# DIV14 = test system: DIV14
# Procedure, shortened: as §1
# DIV17 = test system: DIV17
# Procedure, shortened: as §1
# DIV30 = test system: DIV30
# Procedure, shortened: as §1
# Dd2 = test system: Dd2
# Procedure, shortened: as §1
# ECU = test system: ECU
# Procedure, shortened: as §1
# Potency is the fitted concentration of half-maximal effect.
SMILES,Potency (CP315),Potency (CP325),Potency (CP329),Potency (CP335),Potency (DFO2036),Potency (DIV14),Potency (DIV17),Potency (DIV30),Potency (Dd2),Potency (ECU)
NCCc1ccc(O)cc1,inactive,inactive,inactive,inactive,inactive,inactive,inactive,inactive,inactive,inactive
CN1C[C@H](C(=O)N[C@]2(C)O[C@@]3(O)[C@@H]4CCCN4C(=O)[C@H](Cc4ccccc4)N3C2=O)C=C2c3cccc4[nH]cc(c34)C[C@H]21,12 µM (active),6.75 µM (active),15.1 µM (active),0.675 µM (active),1.26 µM (active),0.536 µM (active),0.338 µM (active),1.69 µM (active),0.141 µM (active),0.316 µM (active)
Nc1nc(N)nc(NC2CC2)n1,inactive,inactive,inactive,inactive,inactive,inactive,inactive,inactive,inactive,inactive
C[C@](O)(CS(=O)(=O)c1ccc(F)cc1)C(=O)Nc1ccc(C#N)c(C(F)(F)F)c1,inactive,inactive,inactive,inactive,inactive,,,inactive,inactive,
CC(C)c1cccc(C(C)C)c1O,inactive,inactive,,inactive,inactive,,inactive,inactive,inactive,inactive
Oc1ccc(Cl)cc1,inactive,inactive,inactive,,inactive,inactive,inactive,inactive,inactive,inactive
CC(C)(C)NCC(O)c1ccccc1Cl (stereo not drawn),inactive,inactive,inactive,,inactive,8.49 µM (active),6.01 µM (active),,11.2 µM (active),
CC(C)(C)NCC(O)c1cc(Cl)c(N)c(C(F)(F)F)c1 (stereo not drawn),inactive,,inactive,,5.01 µM (active),6.01 µM (active),7.57 µM (active),,12.6 µM (active),5.01 µM (active)
CN1C(=O)NC(=O)C(C)(C2=CCCCC2)C1=O (stereo not drawn),inactive,inactive,inactive,inactive,inactive,inactive,inactive,inactive,inactive,inactive
COP(=S)(OC)Oc1ccc(S(=O)(=O)N(C)C)cc1,inactive,inactive,inactive,inactive,inactive,inactive,inactive,inactive,inactive,inactive
CCC(C)(C)c1ccc(O)cc1,inactive,inactive,inactive,inactive,inactive,inactive,inactive,inactive,inactive,inactive
O=C1CN=C(c2ccccc2)c2cc([N+](=O)[O-])ccc2N1,inactive,inactive,inactive,inactive,inactive,,inactive,inactive,inactive,inactive
CCC1(c2ccccc2)C(=O)N(COC)C(=O)N(COC)C1=O,inactive,inactive,inactive,inactive,inactive,inactive,inactive,inactive,inactive,inactive
CN1C(=O)C(O)N=C(c2ccccc2)c2cc(Cl)ccc21 (stereo not drawn),inactive,inactive,inactive,inactive,inactive,inactive,inactive,inactive,inactive,inactive
COP(=S)(OC)Oc1ccc(SC)c(C)c1,inactive,inactive,inactive,inactive,inactive,inactive,inactive,inactive,inactive,inactive
CC(C)NC(C)C,,inactive,inactive,,inactive,inactive,inactive,inactive,inactive,inactive
COc1ccc2c(c1)C13CCCC[C@@H]1C(C2)N(C)CC3 (stereo partly drawn),inactive,inactive,inactive,,inactive,2.69 µM (active),3.01 µM (active),,5.62 µM (active),

SMILES,Potency (CP315),Potency (CP325),Potency (CP329),Potency (CP335),Potency (DFO2036),Potency (DIV14),Potency (DIV17),Potency (DIV30),Potency (Dd2),Potency (ECU)
Clc1ccc(C(c2ccc(Cl)cc2)C(Cl)(Cl)Cl)cc1,inactive,inactive,inactive,inactive,inactive,,,,inactive,inactive
COC1CC(=C(c2cccs2)c2cccs2)C[N+](C)(C)C1 (stereo not drawn),,,,6.01 µM (active),5.62 µM (active),,,,,8.91 µM (active)
C[C@]12CCC(=O)C=C1CC[C@@H]1[C@@H]2CC[C@]2(C)C(=O)CC[C@@H]12,inactive,inactive,inactive,inactive,inactive,inactive,,inactive,inactive,
Nc1ccc([As](=O)(O)O)cc1,inactive,inactive,inactive,inactive,inactive,inactive,inactive,inactive,,inactive
COc1ccc2c(c1OC)C(=O)O[C@H]2[C@@H]1c2cc3c(cc2CCN1C)OCO3,inactive,inactive,inactive,inactive,,inactive,inactive,inactive,,
CCCCCCCCCC(=O)O[C@H]1CC[C@H]2[C@@H]3CCC4=CC(=O)CC[C@@H]4[C@H]3CC[C@]12C,inactive,inactive,inactive,inactive,inactive,inactive,inactive,inactive,,inactive
NNc1ccccc1,,inactive,inactive,inactive,inactive,inactive,inactive,inactive,inactive,inactive
O=c1[nH]oc2c1CCNC2,inactive,inactive,inactive,inactive,inactive,inactive,inactive,inactive,inactive,inactive
CN1CCC(O)(c2ccc(F)cc2)C(C(=O)c2ccc(F)cc2)C1 (stereo not drawn),inactive,inactive,inactive,inactive,inactive,inactive,inactive,inactive,inactive,inactive
CCOP(=S)(OCC)Oc1ccc2c(C)c(Cl)c(=O)oc2c1,inactive,,,,,inactive,inactive,,inactive,inactive
C=C(C)[C@H]1CN[C@H](C(=O)O)[C@H]1CC(=O)O,inactive,inactive,inactive,,inactive,inactive,inactive,inactive,inactive,inactive
COC(=O)C(c1ccccc1)C1CCCCN1 (stereo not drawn),inactive,inactive,inactive,inactive,inactive,,,inactive,,inactive
O=C(N/N=C/c1ccc([N+](=O)[O-])o1)c1cc([N+](=O)[O-])cc([N+](=O)[O-])c1O,,,,,3.98 µM (active),inactive,,,,
C=CCN1C[C@H](C)N([C@H](c2ccc(C(=O)N(CC)CC)cc2)c2cccc(OC)c2)C[C@H]1C,inactive,inactive,inactive,,,,,inactive,11.2 µM (active),
NC(=O)c1cc([N+](=O)[O-])cc([N+](=O)[O-])c1,inactive,,,,,,,inactive,inactive,inactive
O=C1c2ccccc2C(=O)c2ccccc21,inactive,inactive,inactive,,inactive,,,,,
Cc1nnc2n1-c1ccc(Cl)cc1C(c1ccccc1)=NC2,inactive,inactive,inactive,,inactive,inactive,inactive,,inactive,inactive
